We go through 40 compounds from PubChem BioAssay (EPA / NIEHS).

The source made the active and inactive calls. Rule for the calls: active = hit-call score of the fitted dose curve at least 0.9, where 1 is the maximum; inactive = score below 0.9.

A short description of this test: CCTE_Harrill_HTTr_Apoptosis_MCF7: CCTE's 6-hour Apoptosis Assessment for the High-Throughput Transcriptomics (HTTr) Platform, in MCF-7 cells cultured in DMEM + 10% fetal bovine serum, Harrill Lab (AID 2284011). From the text: This is a cell-based assay that evaluates apoptosis using high content imaging to evaluate activation of caspase-3/7 using the CellEvent Caspase 3/7 Green detection reagent in 384-well format.One of seven assay components measured from the CCTE_Harrill_HTTr_Apoptosis assay. This was part of a full screening experiment. This is a cell-based assay that evaluates apoptosis in MCF-7 cells cultured in DMEM + 10% fetal bovine serum. High content imaging is used to evaluate activation of caspase-3/7 using the CellEvent Caspase 3/7 Green detection reagent. Measurements are taken at 6 hours after chemical dosing in 384-well format.The assay component endpoint CCTE_Harrill_HTTr_Apoptosis_MCF7 was analyzed with bidirectional fitting relation to DMSO as the negative control and baseline of activity. Using a type of viability reporter, gain-of-signal activity can be used to evaluate activation of caspase-3/7 using the CellEvent Caspase 3/7 Green detection reagent to understand changes in apoptosis. To generalize the intended target to other relatable targets, this assay endpoint is annotated to cell cycle, where the subfamily is apoptosis.
Chemicals were tested in MCF7 cells in an eight point dilution series with a six hour exposure duration.
Turning to `Oc1cccc(O)c1`, the outcome was inactive.
For `CC(C)CCCCCCOC(=O)CCCCC(=O)OCCCCCCC(C)C` the value was “inactive”; for `COc1cc(CCC(=O)CC(=O)CCc2ccc(O)c(OC)c2)ccc1O`, “inactive”; for `OC1CCCCC1`, “inactive”.
Consider `CC(=O)NC1(c2cccc(F)c2)CCN(CC[C@@]2(c3ccc(Cl)c(Cl)c3)CN(c3ccccc3)C(=O)CO2)CC1`, for which the result was inactive.
For `CCCCC(CC)COC(=O)CCCCC(=O)OCC(CC)CCCC` (stereo not given) the value was “inactive”; for `CC#C[C@]1(O)CC[C@H]2[C@@H]3CCC4=CC(=O)CCC4=C3[C@@H](c3ccc(N(C)C)cc3)C[C@@]21C`, “inactive”; for `CC(C)(C)c1cccc(C(C)(C)C)c1O`, “inactive”.
For the compound `CCc1ccc(CCOc2ccc(CC3SC(=O)NC3=O)cc2)nc1` (stereo not given), the outcome was inactive.
Under `Nc1cccc2c(N)cccc12` stands “inactive”; under `OCCC(F)(F)C(F)(F)C(F)(F)C(F)(F)C(F)(F)C(F)(F)C(F)(F)C(F)(F)F`, “inactive”.
For `CCCOC(=O)c1ccc(O)cc1` the value was “inactive”; for `CC(O)C(=O)O` (stereo not given), “inactive”; for `C=C(C)C(=O)OCCC(F)(F)C(F)(F)C(F)(F)C(F)(F)C(F)(F)C(F)(F)F`, “inactive”.
Take `O=C(O)Cc1cc(I)c(Oc2cc(I)c(O)c(I)c2)c(I)c1`: the outcome was inactive.
Under `O=C(/C=C/c1ccc(O)cc1)CC(=O)/C=C/c1ccc(O)cc1` stands “inactive”; under `CC(C)(C)CC(C)(C)c1ccc(O)c(-n2nc3ccccc3n2)c1`, “inactive”.
For the compound `CCCCCCCCOC(=O)CCCCCCCCC(=O)OCCCCCCCC`, the result was inactive.
For `OC1CCC(C2CCCCC2)CC1` (stereo not given) the value was “inactive”; for `C[C@@H]1C[C@H]2[C@@H]3CCC4=CC(=O)C=C[C@]4(C)[C@@]3(F)[C@@H](O)C[C@]2(C)[C@@]1(O)C(=O)COP(=O)(O)O`, “inactive”; for `c1ccc2cc3c(ccc4ccccc43)cc2c1`, “inactive”.
For `COC(=O)CCCCC(=O)OC` the value was “inactive”; for `CCCCC[C@H](O)CC(=O)CCc1ccc(O)c(OC)c1`, “inactive”.
Under `CC1=C(/C=C/C(C)=C/C=C/C(C)=C/C(=O)O)C(C)(C)CCC1` stands “inactive”; under `CCCCCCC(=O)O`, “inactive”.
As for `N#C[C@@H]1CC(F)(F)CN1C(=O)CNC1CC2CCC(C1)N2c1ncccn1` (stereo not given in full), the result was inactive.
For `CCCCC(CC)COC(=O)CCCCC(=O)OCc1ccccc1` (stereo not given) the value was “inactive”.
For `CCCCCCCCC(=O)O` the value was “inactive”; for `COCC(C)O` (stereo not given), “inactive”; for `CCCCCCCCCCCCc1ccccc1S(=O)(=O)O`, “inactive”.
For `CC[C@H](C)[C@@H](C(=O)O)n1sc2ccccc2c1=O` the value was “inactive”; for `O=c1c(-c2ccc(O)cc2)coc2cc(O)ccc12`, “inactive”; for `CCCCOCCO`, “inactive”.
As to `Cc1cc(C)c(O)c(C)c1`, the result was inactive.
Under `CN1CCN(c2ccccc2/C=C2\SCCN(c3ccc(Cl)c(Cl)c3)C2=O)CC1` stands “inactive”; under `Cc1oc(-c2ccccc2)nc1CCOc1ccc(C[C@H](Nc2ccccc2C(=O)c2ccccc2)C(=O)O)cc1`, “inactive”.
Take `O=C(O)c1ccccc1C(c1ccc(O)cc1)c1ccc(O)cc1`: the outcome was inactive.
Under `CC(C)(C)c1ccc(O)c(C(C)(C)C)c1` stands “inactive”.
Under `OCCC(F)(F)C(F)(F)C(F)(F)C(F)(F)C(F)(F)C(F)(F)F` stands “inactive”; under `CCc1nn(C2CCCCC2)c2cc(C3(C#N)CCC(C(=O)O)CC3)ccc12` (stereo not given), “inactive”.
